Assay outcomes (PubChem)
BAP1 block – human BAP1 deubiquitinase inhibition | Q92560 | recombinant BAP1, Ub-AMC hydrolysis fluorescence kinetic; stronger effect = lower value | calls only at 20 µM | actives 0.48% (n = 72,000);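 active = activity remaining at or below 50% of control, provided the compound also passes the data quality filters; inactive = the rest, including low values that fail the filters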
Target sequence (Q92560 whole entry, looked up): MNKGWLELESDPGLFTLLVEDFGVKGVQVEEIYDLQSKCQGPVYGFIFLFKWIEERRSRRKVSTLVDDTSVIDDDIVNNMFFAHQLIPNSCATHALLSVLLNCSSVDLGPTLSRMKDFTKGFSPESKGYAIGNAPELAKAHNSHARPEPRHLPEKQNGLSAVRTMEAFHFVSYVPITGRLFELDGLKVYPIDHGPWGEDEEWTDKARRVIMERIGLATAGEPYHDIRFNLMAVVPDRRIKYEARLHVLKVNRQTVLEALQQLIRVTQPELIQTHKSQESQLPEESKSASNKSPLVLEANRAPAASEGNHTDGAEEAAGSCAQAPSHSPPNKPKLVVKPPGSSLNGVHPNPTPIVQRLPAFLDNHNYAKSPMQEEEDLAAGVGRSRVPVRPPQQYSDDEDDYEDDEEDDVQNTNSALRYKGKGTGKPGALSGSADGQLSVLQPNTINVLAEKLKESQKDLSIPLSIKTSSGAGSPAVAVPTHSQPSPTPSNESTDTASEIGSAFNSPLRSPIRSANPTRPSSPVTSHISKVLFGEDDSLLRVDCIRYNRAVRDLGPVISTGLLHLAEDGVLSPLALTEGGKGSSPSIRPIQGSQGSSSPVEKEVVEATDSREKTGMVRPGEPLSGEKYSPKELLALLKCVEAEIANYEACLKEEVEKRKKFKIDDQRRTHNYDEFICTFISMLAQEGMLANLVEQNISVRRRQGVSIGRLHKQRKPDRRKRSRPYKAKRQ
hDAT+cocaine – modulates human dopamine transporter uptake under cocaine; Q01959; B-score at 10 µM; LLC-PK1 hDAT cells, [14C]-dopamine uptake with cocaine IC80; actives deviate in either direction; AID 449768; actives 1.3% (n = 110,000);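 active = Z score or B-score, a plate-position-corrected score, falls beyond the plate's 99.7% confidence bounds, in either direction; inactive = both scores lie inside the 99.7% bounds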
D1 mod – allosterically modulates the human D1 dopamine receptor. B-score at 10 µM. HEK293 D1, CRE-luciferase, dopamine EC30 potentiation; actives deviate in either direction. P21728. actives 5.9% (n = 58,000);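 active = luminescence count or its row- and column-corrected plate score outside the 99.7% band of the plate's sample wells, on either side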
BAP1 inh conf – confirmation of human BAP1 enzyme inhibitors. shares compounds with BAP1 block. purified BAP1, Ub-ethyl ester hydrolysis, HPLC; stronger effect = lower value. % of control activity, % at 20 µM. actives 8% (n = 310). AID 753;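 active = percent of control activity at or below 60%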
D1 mod confirm – confirmation of human D1 dopamine receptor allosteric modulators; shares compounds with D1 mod; HEK293 D1 CRE-luciferase, dopamine EC30 potentiation; stronger effect = higher value; luminescence at 10 µM; actives 88% (n = 2,200);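 active = luminescence in either of two replicates above the same-plate mean plus 3 SD of the low-dose dopamine control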
D1 ag no DA – secondary test of D1 modulators: activity without dopamine; shares compounds with D1 mod; HEK293 D1 CRE-luciferase, luminescence, no dopamine; stronger effect = higher value; luminescence at 10 µM; actives 0.8% (n = 1,900); AID 646; in the data active = luminescence above about 3900
Isoprot counter – counter-screen for D1 modulators: isoproterenol response in HEK293 cells; actives 63% (n = 2,200); HEK293 D1 CRE-luciferase, isoproterenol EC30 counter-screen; stronger effect = higher value; shares compounds with D1 mod; luminescence at 10 µM;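 active = luminescence in either replicate above plate mean of wells with a partly effective reference agonist dose plus 3 SD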;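 note: isoproterenol raises cAMP through native beta-adrenoceptor Gs so signal bypasses D1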
Large screens that a line does not name were inactive (follow-up assays come after a bar, where shown). Many of the other results were omitted from the sample, so hits are more common in it than they were.

CCOC(=O)C1CCN(S(=O)(=O)c2cc(Br)cc3c2N(C(C)=O)C(C)C3)CC1 (centres undefined)	D1 mod 4.58 (no result: BAP1 block) | D1 mod confirm 8392 | D1 ag no DA inactive | Isoprot counter 3688
O=C(Nc1nc(-c2ccc(F)cc2)cs1)c1ccc(Oc2ccccc2)cc1	none (no result: hDAT+cocaine, D1 mod)
O=C(Nc1ccccc1NC(=O)c1ccccc1)c1ccccc1	none (no result: hDAT+cocaine, D1 mod)
COC(=O)c1ccc(C(=O)OCCCc2nc3ccc([N+](=O)[O-])cc3[nH]2)cc1	none (no result: hDAT+cocaine, D1 mod)
COc1cccc(-n2c(SC)nnc2-c2cnccn2)c1	D1 mod 14.1 | D1 mod confirm inactive | D1 ag no DA inactive | Isoprot counter inactive
Cc1ccc(-c2nc3ccccc3n2C)o1	none (no result: BAP1 block, D1 mod)
Cn1nnnc1SCC(=O)Nc1nc(-c2ccccc2)c(-c2ccccc2)o1	D1 mod 3.75 | D1 mod confirm 9488 | D1 ag no DA inactive | Isoprot counter inactive
Cc1cc(C)nc(/N=C(\N)Nc2cccc(F)c2)n1	none (no result: hDAT+cocaine, D1 mod)
CCOC(=O)c1cnn2c(C(F)(F)F)cc(-c3ccccc3)nc12	none
CSc1nnc2c3cc(C)ccc3n(Cc3ccccc3)c2n1	BAP1 block active, D1 mod 8.94 | BAP1 inh conf inactive | D1 mod confirm 14436 | D1 ag no DA inactive | Isoprot counter 5544
Cc1cc(C)c2c(n1)nn1c(N3CCN(c4ccccn4)CC3)cc(C)nc21	none (no result: hDAT+cocaine)
CCCCCn1c(SC(C)C(C)=O)nc2c1c(=O)[nH]c(=O)n2C (centres undefined)	D1 mod 8 | D1 mod confirm 20968 | D1 ag no DA inactive | Isoprot counter 5320
CC1Cc2ccccc2N1C(=O)c1ccc2snnc2c1 (centres undefined)	D1 mod 15.4 | D1 mod confirm 13280 | D1 ag no DA inactive | Isoprot counter 3936
Nc1nc(C2CC2)c(Sc2sc(N)nc2C2CC2)s1	D1 mod 10 | D1 mod confirm 11736 | D1 ag no DA inactive | Isoprot counter 4288
O=C(c1cccc(S(=O)(=O)NC2CCCCCC2)c1)N1CCCc2ccccc21	none (no result: hDAT+cocaine, D1 mod)
Brc1ccc(-c2nnc3sc(CN4CCc5ccccc5C4)cn23)cc1	none (no result: hDAT+cocaine)
COc1ccc(CNC(=O)C2CC(c3ccc(F)cc3)=NO2)cc1 (centres undefined)	none
O=C(Nc1nc(-c2ccc3c(c2)OCO3)cs1)c1cc(=O)c2ccccc2o1	none (no result: hDAT+cocaine, D1 mod)
Cc1c(C)c2ccc(OC3CCCCC3=O)cc2oc1=O (centres undefined)	D1 mod 2.46 (no result: hDAT+cocaine) | D1 mod confirm 6564 | D1 ag no DA inactive | Isoprot counter inactive
N#Cc1c(N)sc2c1CCCCCC2	D1 mod 5.8 | D1 mod confirm 13464 | D1 ag no DA inactive | Isoprot counter inactive
Nc1ccc2oc(-c3ccc(-c4nc5ccc(N)cc5[nH]4)cc3)nc2c1	none (no result: hDAT+cocaine, D1 mod)
COc1ccc(NC(=O)CC2C(=O)N(C)C(=S)N2CCc2ccc(Cl)cc2)cc1 (centres undefined)	none (no result: hDAT+cocaine, D1 mod)
COc1ccc(OC)c(C2=Nn3c(nnc3C3CCCCC3)SC2)c1	D1 mod 15.6 | D1 mod confirm 17128 | Isoprot counter 6380
CCC(=O)Nc1ccc2c(c1)OCCO2	none (no result: BAP1 block, D1 mod)
Cc1cc(Nc2ccc(Cl)cc2)c2ccc3ccccc3c2n1	none (no result: hDAT+cocaine, D1 mod)
Cn1cccc1C1NC(=O)c2c(sc3c2CCC(C(C)(C)C)C3)N1 (centres undefined)	D1 mod 2.97 | D1 mod confirm 7568 | D1 ag no DA inactive | Isoprot counter inactive
CC(=O)Nc1cc2c(cc1C(=O)c1ccccc1)OCCO2	D1 mod 6.34 (no result: hDAT+cocaine) | D1 mod confirm 8592 | D1 ag no DA inactive | Isoprot counter 3136
O=c1nc2n(c3cc(Cl)ccc13)Cc1ccccc1-2	none (no result: hDAT+cocaine, D1 mod)
COc1ccc2nc(NC(=O)CCc3nc(-c4ccccc4F)no3)sc2c1	BAP1 block active, D1 mod 8.28 | BAP1 inh conf 39.6 | D1 mod confirm inactive | D1 ag no DA inactive | Isoprot counter inactive
Cc1ccc(-c2cc(C(F)(F)F)n3ncc(C(=O)N(C)CCc4ccccn4)c3n2)cc1	none (no result: hDAT+cocaine, D1 mod)
Cc1ccccc1NC(=O)C(c1ccccc1)N1CCOCC1 (centres undefined)	none (no result: hDAT+cocaine, D1 mod)
O=S(=O)(c1cccc(Cl)c1Cl)N1CCCCC1	none
CCOC(=O)Cn1nc(C)n(-c2ccccc2)c1=O	none (no result: BAP1 block, D1 mod)
C=CCOC(=O)C1=C(C)NC(=O)NC1c1ccccc1Br (centres undefined)	none (no result: hDAT+cocaine, D1 mod)
COC(=O)c1ccc(COc2nc(C)cc(C)c2C#N)o1	D1 mod 3.59 | D1 mod confirm 11580 | D1 ag no DA inactive | Isoprot counter inactive
CCCc1nc(N2CCOCC2)c(C#N)c2c1CCCC2	D1 mod 6.54 | D1 mod confirm 7888 | D1 ag no DA inactive | Isoprot counter inactive
c1ccc2c(c1)CCCN2c1nc2ccccc2n2cnnc12	D1 mod 7.03 | D1 mod confirm 9840 | D1 ag no DA inactive | Isoprot counter inactive
CCCN1C(=O)c2cc(C(=O)O)ccc2C1O (centres undefined)	none
COC(=O)C1=C(C)Nc2ncnn2C1c1ccc(Cl)cc1 (centres undefined)	none (no result: hDAT+cocaine, D1 mod)
Cc1cc(NC(=O)COC(=O)c2c(C)nn(-c3ccccc3)c2C)no1	none
COc1ccc(-c2nn(C)c(=O)c3ccccc23)cc1NC(=O)Cn1nc(C)c2ccccc2c1=O	BAP1 block active, D1 mod 8.64 | BAP1 inh conf inactive | D1 mod confirm 19816 | D1 ag no DA inactive | Isoprot counter 6752
Cc1ccc2nc(NCc3ccco3)c(C=NCc3ccco3)c(=O)n2c1	none
CCCC(=O)C1=C(O)C(C(=O)OC)C(C)(C)CC1=Nc1ccccc1 (centres undefined)	none (no result: BAP1 block)
CCC(C)NC(=O)c1cnn2c(C)c3c(nc12)CCCC3 (centres undefined)	D1 mod 7.01 | D1 mod confirm 11440 | D1 ag no DA inactive | Isoprot counter 3556
CC(=O)Nc1ccc(S(=O)(=O)N(C)c2ccccc2)cc1	none (no result: D1 mod)
Cc1cccc2cc(CN(CC3CCCO3)C(=O)c3cnccn3)c(=O)[nH]c12 (centres undefined)	none
CCOc1ccc(Cc2nnc(N)s2)cc1OCC	D1 mod 10.5 | D1 mod confirm 18204 | D1 ag no DA inactive | Isoprot counter 4632
CCCCCCn1c(SCCCC)nc2c1c(=O)[nH]c(=O)n2C	BAP1 block active, D1 mod 10.9 | BAP1 inh conf inactive | D1 mod confirm 26000 | D1 ag no DA inactive | Isoprot counter 4836
CCCCCSc1nc2c(cnn2-c2ccccc2)c(=O)[nH]1	BAP1 block active, D1 mod 2.95 | BAP1 inh conf inactive | D1 mod confirm 13144 | D1 ag no DA inactive | Isoprot counter inactive
Cc1sc2nc(C3CC3)nc(NCCNS(C)(=O)=O)c2c1C	D1 mod 6.46 | D1 mod confirm 10452 | D1 ag no DA inactive | Isoprot counter inactive
COc1ccc(CCN2C(=O)C3C4C=CC(C3C2=O)C2C(=O)N(CCc3ccc(OC)c(OC)c3)C(=O)C42)cc1OC (centres undefined)	none (no result: BAP1 block, D1 mod)
COCCNC(=O)c1cc(-c2ccc(Cl)c(Cl)c2)on1	none
